In PubChem BioAssay AID1159580 (chemical genetic matrix, 2015):
“And” between values parts separate entries of the source, which are not always exact repeats. Equal entries are not always repeated. Screen size: about 5,500 compounds; about 2,000 (36%) were called active. Inconclusive results (about 18%) are left out. No stated cut-off is given here; in the data, active means normalized growth mostly below about 0.91 (no sharp cut-off); inconclusive means no clear call, values can overlap the other calls; inactive means mostly above about 0.92. Some of the results follow.

Assay: chemical genetic growth profiling, strain panel (AID 1159580);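 further: tested at 20 µM; growth read once vehicle control cultures reached saturation at 30 °C; 1 = growth at the plate median or of vehicle wells; lower values mean less growth of the strain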
Conditions: S. cerevisiae deletion strains, growth OD

Measured: normalized growth

OCCN(CCO)c1nc(N2CCCCC2)c2nc(N(CCO)CCO)nc(N3CCCCC3)c2n1
active: locus YDR195W, strain ref2 0.135
inactive: locus YAL013W, strain DEP1, active compounds read low 1.02 | locus YAL021C, strain ccr4, active compounds read low 0.962 | locus YAL026C, strain drs2, active compounds read low 0.964 | locus YAL030W, strain snc1, active compounds read low 0.992 | locus YAL040C, strain CLN3, active compounds read low 0.999 | locus YBL061C, strain skt5, active compounds read low 0.992 | locus YBR009C, strain hhf1, active compounds read low 0.981 | locus YBR021W, strain FUR4, active compounds read low 0.956 | locus YBR023C, strain chs3, active compounds read low 1 | locus YBR171W, strain sec66, active compounds read low 0.994 | locus YBR229C, strain ROT2, active compounds read low 1.01 | locus YBR231C, strain swc5, active compounds read low 0.944 | locus YBR279W, strain paf1, active compounds read low 0.986 | locus YCL011C, strain gbp2, active compounds read low 0.998 | locus YCL016C, strain dcc1, active compounds read low 1.03 | locus YCL029C, strain bik1, active compounds read low 1.01 | locus YCL061C, strain MRC1 (second series), active compounds read low 1 | locus YCL061C, strain MRC1, active compounds read low 1 | locus YCL069W, strain vba3, active compounds read low 0.97 | locus YCR088W, strain abp1, active compounds read low 0.989 | locus YDL005C, strain med2, active compounds read low 0.978 | locus YDL035C, strain GPR1, active compounds read low 1.01 | locus YDL040C, strain nat1, active compounds read low 0.976 | locus YDL074C, strain BRE1, active compounds read low 0.979 | locus YDL101C, strain DUN1, active compounds read low 1 | locus YDL134C, strain PPH21, active compounds read low 1 | locus YDL185W, strain tfp1, active compounds read low 0.995 | locus YDL192W, strain arf1, active compounds read low 0.999 | locus YDR001C, strain nth1, active compounds read low 0.993 | locus YDR069C, strain doa4, active compounds read low 0.969 | locus YDR101C, strain arx1, active compounds read low 0.99 | locus YDR137W, strain rgp1, active compounds read low 1.01 | locus YDR150W, strain NUM1, active compounds read low 1.01 | locus YDR159W, strain sac3, active compounds read low 0.937 | locus YDR162C, strain NBP2, active compounds read low 1 | locus YDR297W, strain sur2, active compounds read low 0.997 | locus YDR318W, strain mcm21, active compounds read low 0.996 | locus YDR334W, strain swr1, active compounds read low 0.974 | locus YDR335W, strain msn5, active compounds read low 0.988 | locus YDR363W, strain ESC2, active compounds read low 1.03 | locus YDR388W, active compounds read low 0.998 | locus YDR392W, strain spt3, active compounds read low 0.898 | locus YDR502C, strain sam2, active compounds read low 1.01 | locus YEL003W, strain gim4, active compounds read low 0.964 | locus YEL037C, strain rad23, active compounds read low 0.965 | locus YEL061C, strain CIN8 (second series), active compounds read low 0.976 | locus YEL061C, strain CIN8, active compounds read low 1.01 | locus YER002W, strain NOP16, active compounds read low 1 | locus YER015W, strain faa2, active compounds read low 0.978 | locus YER016W, strain bim1, active compounds read low 0.976 | locus YER110C, active compounds read low 1 | locus YER111C, strain swi4, active compounds read low 0.971 | locus YER155C, strain BEM2 (second series), active compounds read low 0.992 | locus YER155C, strain BEM2, active compounds read low 1.01 | locus YER167W, strain BCK2, active compounds read low 1.02 | locus YFR010W, strain ubp6, active compounds read low 0.956 | locus YGL078C, strain dbp3, active compounds read low 1 | locus YGL086W, strain mad1, active compounds read low 0.998 | locus YGL167C, strain pmr1, active compounds read low 0.987 | locus YGL173C, strain kem1, active compounds read low 0.982 | locus YGL227W, strain vid30, active compounds read low 0.989 | locus YGL240W, strain doc1, active compounds read low 0.979 | locus YGL248W, strain PDE1, active compounds read low 1.01 | locus YGL253W, strain hxk2, active compounds read low 0.956 | locus YGR135W, strain pre9, active compounds read low 0.993 | locus YGR229C, strain SMI1, active compounds read low 0.996 | locus YGR252W, strain gcn5, active compounds read low 0.931 | locus YHR013C, strain ard1, active compounds read low 0.988 | locus YHR027C, strain rpn1, active compounds read low 0.984 | locus YHR030C, strain SLT2, active compounds read low 1.01 | locus YHR079C, strain IRE1 (second series), active compounds read low 0.994 | locus YHR079C, strain IRE1, active compounds read low 1.1 | locus YHR094C, strain hxt1, active compounds read low 0.998 | locus YHR129C, strain ARP1, active compounds read low 1.01 | locus YHR142W, strain chs7, active compounds read low 0.97 | locus YHR200W, strain rpn10, active compounds read low 1 | locus YIL066C, strain RNR3, active compounds read low 1.02 | locus YIL073C, strain SPO22, active compounds read low 1.01 | locus YIL125W, strain kgd1, active compounds read low 1 | locus YIR030C, strain dcg1, active compounds read low 0.995 | locus YJL092W, strain hpr5, active compounds read low 0.979 | locus YJL095W, strain BCK1 (second series), active compounds read low 0.997 | locus YJL095W, strain BCK1, active compounds read low 0.988 and 1.01 | locus YJL115W, strain asf1, active compounds read low 0.99 | locus YJL129C, strain trk1, active compounds read low 0.95 | locus YJL134W, strain LCB3, active compounds read low 1 | locus YJL154C, strain vps35, active compounds read low 0.992 | locus YJL164C, strain tpk1, active compounds read low 0.975 | locus YJL166W, strain qcr8, active compounds read low 1.01 | locus YJL168C, strain set2, active compounds read low 0.991 | locus YJL187C, strain SWE1 (second series), active compounds read low 1 | locus YJL187C, strain SWE1, active compounds read low 0.989 | locus YJR043C, strain POL32, active compounds read low 1.01
